Laboratory results from PubChem BioAssay AID540308 (The Scripps Research Institute Molecular Screening Center, 2011).
About 3,500 (0.97%) of roughly 360,000 compounds were called active.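 Rule for the calls: active = activation above a per-plate cutoff, the mean activation of sample wells on that plate plus 3 SD (cut at about 8% in these data); inactive = the rest.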 The entries come from a sample that favours actives as a whole.

Biological target: Melanocortin receptor 4 (Homo sapiens) (UniProt P32245)
Sequence (P32245 whole entry, looked up): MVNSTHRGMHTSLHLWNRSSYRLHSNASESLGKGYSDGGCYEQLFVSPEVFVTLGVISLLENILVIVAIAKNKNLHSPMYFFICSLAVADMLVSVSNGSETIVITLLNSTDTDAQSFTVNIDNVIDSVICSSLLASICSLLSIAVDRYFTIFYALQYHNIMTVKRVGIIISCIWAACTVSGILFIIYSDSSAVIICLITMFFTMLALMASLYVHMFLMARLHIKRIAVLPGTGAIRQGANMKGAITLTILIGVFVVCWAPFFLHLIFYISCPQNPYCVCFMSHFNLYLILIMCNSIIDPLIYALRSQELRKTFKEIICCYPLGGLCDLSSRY
Assay: MC4R agonists recruiting beta-arrestin, primary screen, cell-based, luminescence, agonist arm of biased-ligand search (AID 540308)
Conditions: U2OS MC4R beta-arrestin complementation, at 8.9 µM, hits give high values, percent of melanotan II response, DMSO zero

activation, active:
Cc1cccc(NC(=O)Nc2cccc(Oc3c(F)c(F)c(F)c(F)c3F)c2)c1 15.8%, Cc1ccc2nc(-c3ccccn3)cc(C(=O)Nc3ccc4c(c3)OCO4)c2c1 8.55%, Cc1nn2cc(-c3ccc(Cl)cc3)cnc2c1Br 13.2%, CSc1nc2sc3c(c2c(=O)[nH]1)CCc1ccccc1-3 12.4%, COc1ccc(C(CCN(Cc2ccc(OC)c(OC)c2)C(=O)CCl)c2ccccc2)cc1 (configuration not stated) 22.9%, Cn1c(=S)sc2ccc3ccccc3c21 18.2%, O=C(NC1CCCCCC1)c1cccnc1Sc1ccc(Cl)cc1 10.7%, Cc1cc(/C=C(/C#N)C(=O)Nc2ccc(Cl)cc2)c(C)n1-c1cccnc1 11.4%, COC(=O)c1sccc1NC(=O)CCC1CCCC1 10.9%, Clc1ccccc1Nc1nc(NCc2cccs2)nc2ccsc12 15.7%, COc1ccc(Cl)cc1-n1c(C)cc(C(=O)OCC(=O)N2CC(=O)Nc3ccccc32)c1C 15.3%, Cc1ccc(-n2nc3cc(Cl)c(NC(=O)c4ccco4)cc3n2)cc1 9.62%, O=C(CCCCCn1c(=S)[nH]c2cc3c(cc2c1=O)OCO3)N1CCN(c2ccc(F)cc2)CC1 13.7%, CCOC(=O)C1=C(O)/C(=C/c2ccc(OCC(=O)Nc3ccc(C)cc3)cc2)N=C1C 16.8%, COCCNc1nc(Nc2ccccc2Cl)c2sc(-c3ccccc3)cc2n1 10.6%, Cc1ccc(NC(=O)NC(=O)N(C2CCCCC2)S(=O)(=O)c2ccccc2)cc1 9.21%, CSc1ccc(/C=N\NC(=O)COc2ccc(Cl)cc2Br)cc1 36.4%, O=C(CCCN1C(=O)/C(=C/c2cccs2)SC1=S)Nc1ccc(O)cc1 20.4%, COc1ccc(NC(=O)c2cc(-c3ccc(C)o3)nc3ccccc23)cc1 9.46%

activation, inactive:
Cc1cccc(/C(N)=N/OC(=O)c2ccccc2Cl)c1 -0.56%, CCCNS(=O)(=O)c1ccc2c(c1)CCCN2C(C)=O -3.18%, CCOC(=O)C1(C)CCCN(C(=O)c2cccc(Cl)c2)C1 (configuration not stated) 0.39%, CC(Oc1ccc(Br)cc1)C(=O)NCC(c1ccco1)N1CCCCC1 (configuration not stated) 0.14%, Cn1c(-c2ccc(F)cc2)cnc1SCC(=O)NCc1ccco1 -1.34%, CCOC(=O)c1ccc(-c2ccc3ncnc(N(C)Cc4sccc4C)c3c2)o1 1.6%, CNc1cnc(-c2cc(OC)c(OC)c(OC)c2)cn1 0.24%, COc1ccc2oc(-c3cccc(NC(=O)CSc4ccc(Cl)cc4)c3)nc2c1 5.84%, Cn1c(NCc2cccnc2)nc2cc(-c3ccc(F)cc3)sc2c1=O 1.42%, CS(=O)(=O)c1cccc(-c2ccc3nncn3c2)c1 0.6%, CCCNC(=O)C1(C)CCN(Cc2ccc(Cl)c(Cl)c2)C1 (configuration not stated) -2.21%, COc1ccc(CC(=O)Nc2cc(S(=O)(=O)N3CCCCC3)ccc2N2CCN(C)CC2)cc1 -2.51%, CC1(C(=O)NS(=O)(=O)c2cccc(F)c2)CCN1C(=O)Cc1cc(F)ccc1F (configuration not stated) -0.76%, Cc1ccc(F)c(S(=O)(=O)NC(=O)C2(C)CCN2C(=O)CCc2cccs2)c1 (configuration not stated) 0.83%, CC1(C(=O)NS(=O)(=O)c2cccs2)CCN1C(=O)Cc1ccc(-c2ccccc2)cc1 (configuration not stated) 1.02%, Cc1ccc(F)c(S(=O)(=O)NC(=O)C2(C)CCN2C(=O)c2ccco2)c1 (configuration not stated) 0.44%, CCOC(=O)C1(C)CCCN(C(=O)c2ccc(F)c(Cl)c2)C1 (configuration not stated) -0.39%, COc1cccc(C(NC(C)=O)c2nc(-c3cnc4ccccc4c3)cs2)c1 (configuration not stated) -2.35%, COc1ccc(-n2cc(-c3ccccc3)c3c(=S)nc[nH]c32)cc1 2.91%, CC1(C(=O)NS(=O)(=O)c2cccc(F)c2)CCN1C(=O)Cc1ccc(Cl)cc1Cl (configuration not stated) -2.74%, COCCNC(=O)C1(C)CCCN(Cc2cccc(F)c2)C1 (configuration not stated) -0.59%, CC(=O)Nc1cccc(-c2ccnc3c2CC(C)(C(=O)NCc2ccccc2)O3)c1 (configuration not stated) -1.6%, COCc1cccc(-c2csc(C(O)c3ccc(F)cc3)n2)c1 (configuration not stated) -0.9%, COc1cccc(-n2c(SCC(=O)NC3CCCCC3)nc3n[nH]c(C)c3c2=N)c1 -1.4%, CC(OC(=O)c1ccc([N+](=O)[O-])cc1)C(=O)NCC1CCCCC1 (configuration not stated) -1.32%, NCCCNC(=S)NCCCN(Cc1ccc(Cl)cc1)c1ccc(Br)cn1 5.16%, CC(=O)Nc1cncc(-c2ccccc2CO)n1 -1.61%, Cn1c(=O)c2cc(NC(=O)NCCc3cccs3)ccc2n1Cc1cccc(C(F)(F)F)c1 -0.26%, Cc1ccc(C(=O)Nc2sc(Cc3ccc4c(c3)OCO4)c(C)c2C(N)=O)cc1 0.85%, NC(c1csc(NC(=O)Nc2cccc(C(F)(F)F)c2)n1)C1CCCCC1 (configuration not stated) 6.14%, OC[C@H]1O[C@@H](c2nc(-c3nc(-c4ccc(F)cc4)no3)cs2)[C@H](O)[C@@H](O)[C@H]1O -1.58%, O=C(c1cn(-c2ccccc2)nc1-c1cccnc1)N1CCN(S(=O)(=O)c2ccccc2F)CC1 -2.08%, CNc1cncc(-c2cccc(C(=O)N3CCOCC3)c2)n1 -2.12%, COc1ccc(NC(=O)c2sc(=O)n(Cc3ccc(S(=O)(=O)N(C)C)cc3)c2C)cc1 -1.44%, COC(=O)c1ccccc1NC(=O)CSc1nnnn1C -1.06%, CSc1ccccc1OCc1cc(C(=O)N2C[C@H]3CC[C@H]2C3)no1 -3.22%, CC(C)Oc1cc(F)ccc1-c1cc(C(=O)Nc2cccc(Cl)c2)[nH]n1 0.52%, CCc1ccc2c(c1)NC(=O)C2(C)Cc1ccc(OC(F)(F)F)cc1 (configuration not stated) -0.4%, CC(C)Nc1ncnc2c1nnn2Cc1ccccc1 -0.12%, COc1ccc(NC(=O)C2=C(C)NC(=O)NC2c2ccccc2[N+](=O)[O-])cc1 (configuration not stated) -2.18%, Cc1cc(Br)ccc1NC(=O)CCCOc1cc(=O)n(C)c2ccccc12 -1.42%, Cc1oc2cc(Br)c(O)c(Br)c2c1C(=O)c1ccccc1 -0.65%, CC(=O)Nc1cccc(-c2cc3nc(NCc4cccnc4)n(C)c(=O)c3s2)c1 0.57%, O=C(Nc1nnc([C@H]2C[C@H](O)[C@@H](CO)O2)s1)c1cccc(Cl)c1 0.51%, Cc1nc2c(OCc3ccc(Cl)cc3)cccn2c1N(C)Cc1cccs1 -2.75%, O=C(N[C@@H](Cc1ccccc1)C(=O)OCc1ccccc1)c1nc[nH]c1C(=O)NC1CCNCC1 -0.82%, O=C(NC(c1ccc(Cl)cc1)c1cnccn1)C1CCN(Cc2ccc(Cl)cc2)CC1 (configuration not stated) -0.34%, COc1ccc(NC(=O)C2(C)Cc3c(-c4cccc(NC(C)=O)c4)ccnc3O2)cc1 (configuration not stated) -0.48%, Cc1nc2c(OCc3ccc(Cl)cc3Cl)cccn2c1N(C)CC1CC1 -3.94%, CC1(C(=O)NCc2ccc3c(c2)OCO3)CCN1C(=O)Cc1cccc2ccccc12 (configuration not stated) -2.21%, COc1cncc(-c2cnc3sc(NCCc4ccccn4)nn23)c1 -0.85%, O=C(CN1CCN(Cc2ccccc2)CC1)NC(c1ccccc1)c1ccccc1 1.85%, O=C(NC(=S)Nc1ccc(S(=O)(=O)Nc2ncccn2)cc1)c1cccc(Br)c1 -2.77%, CC(C)c1cccc(-c2csc(C(O)c3ccccc3)n2)c1 (configuration not stated) 5.31%, COCCNC(=O)C1CCCN(Cc2ccccc2Cl)CC1 (configuration not stated) -0.57%, COc1ccc(CN2CCC(C)(Oc3cccc(F)c3)C2)c2ccccc12 (configuration not stated) 0.37%, COc1ccc(OCC(=O)NNC(=O)C2CCC2)cc1 -1.99%, CCCOc1ccc(F)cc1-c1cc(C(=O)Nc2ccc(F)c(Cl)c2)[nH]n1 2.17%, CCc1nc2c(OCCOc3ccc(F)cc3)cccn2c1N(C)C(=O)c1ccccc1F 0.11%, COc1ccc(NC(=O)C2Cc3c(-c4ccc5c(c4)OCO5)ccnc3O2)cn1 (configuration not stated) 2.24%, CCCNC(=O)c1cc(C2CCCCN2C(=O)OC)on1 (configuration not stated) -0.19%, O=C(COC(=O)c1ccc[nH]c1=O)Nc1ccc2c(c1)OC(F)(F)O2 -2.05%, CC1CCN(C(=S)c2ccc(-c3ccc(Cl)cc3Cl)o2)CC1 2.82%, COc1ccc(C(C)C)cc1-c1ccc2nncn2c1 0.08%, COc1ccc(C2CC(c3cccc(OC)c3)=NN2c2ccc(S(N)(=O)=O)cc2)cc1 (configuration not stated) -0.4%, NC(=O)Nc1ccc(C(=O)OCC(=O)NC2CCCc3ccccc32)cc1 (configuration not stated) -2.32%, COc1cccc(-c2cc3nc(NCc4ccccc4OC)n(C)c(=O)c3s2)c1 6.31%, COc1cc(C2C3=C(CCCC3=O)OC3=C2C(=O)CCC3)ccc1OCC(=O)Nc1ccccc1 -1.3%, O=C(NNc1cc(Cl)ccc1Cl)c1cccnc1Cl -2.02%, COc1ccc(Nc2nc(NCc3ccco3)nc(N/N=C/c3ccccc3Cl)n2)cc1 -2%, CCN(CCN(C)C)C(=O)c1ccc2nc(C)c(N(C)C(=O)CCc3ccccc3)n2c1 0.87%, COc1ccc(NC(=O)CN(C)C(=O)c2cc(-c3ccc(C)o3)nc3ccccc23)cc1 -0.83%, O=C(CSc1nc2ccccc2c(=O)[nH]1)Nc1nc(-c2ccc(Br)cc2)cs1 0.03%
